Compound activity (PubChem BioAssay)
In the library only some 2.8% were active in any assay of this set; here they are far more common.
Pol kappa inh – DNA polymerase kappa (human) inhibition. purified Pol kappa, fluorescent DNA synthesis assay, 10 min. Potency, µM (highest dose often 107 µM), for the others: at the top dose activity, negative = inhibition, usual class: inhibitors. 400,000 tested, 0.53% active. Q9UBT6; further: potency means the concentration at half of the fitted maximal effect; on the % scale 0 is the no-effect control and ±100 the full control effect
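Fluorescent qHTS in 1536-well format: enzyme (10 nM) and compound sat 15 min at room temperature before 50 nM substrate (final) was added. Signal taken at 0 and 10 min; no-enzyme buffer wells were negative controls.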
Pol eta inh – DNA polymerase eta (human) inhibition; Q9Y253; recombinant Pol eta, fluorescent DNA replication assay; Potency, µM (highest dose often 114 µM), inactives show at the top dose activity change, negative = inhibition, most hits filed as inhibitors; 390,000 tested, 1.2% active; AID 588591; further: potency means the concentration at half of the fitted maximal effect; on the % scale 0 is the no-effect control and ±100 the full control effect
Target sequence (Q9Y253 whole entry, looked up): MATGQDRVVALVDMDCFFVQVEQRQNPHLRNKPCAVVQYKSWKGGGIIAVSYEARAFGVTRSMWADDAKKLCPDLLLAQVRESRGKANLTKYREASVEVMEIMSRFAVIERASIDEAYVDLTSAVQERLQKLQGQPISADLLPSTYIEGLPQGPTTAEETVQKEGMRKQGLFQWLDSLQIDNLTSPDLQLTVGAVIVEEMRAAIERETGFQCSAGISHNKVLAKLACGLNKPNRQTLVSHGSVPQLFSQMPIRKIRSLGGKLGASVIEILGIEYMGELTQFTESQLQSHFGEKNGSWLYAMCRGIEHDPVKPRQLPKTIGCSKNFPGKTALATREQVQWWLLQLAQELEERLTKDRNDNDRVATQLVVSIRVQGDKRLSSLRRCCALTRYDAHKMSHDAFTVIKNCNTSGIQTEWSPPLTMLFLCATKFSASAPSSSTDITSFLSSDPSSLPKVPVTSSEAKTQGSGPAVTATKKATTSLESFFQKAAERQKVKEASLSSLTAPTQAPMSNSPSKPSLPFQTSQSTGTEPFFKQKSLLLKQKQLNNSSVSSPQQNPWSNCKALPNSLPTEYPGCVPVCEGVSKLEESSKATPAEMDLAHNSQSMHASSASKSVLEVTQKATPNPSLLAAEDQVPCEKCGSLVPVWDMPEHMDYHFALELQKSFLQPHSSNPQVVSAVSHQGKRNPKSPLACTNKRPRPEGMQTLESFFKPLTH
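Fluorescent replication assay: 50 nM final substrate added after a 15 min room-temperature compound preincubation with 10 nM enzyme. Signal taken at 0 min and again at 10 min.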
POLB inh – DNA polymerase beta (human) inhibition; P06746; Pol beta primer extension/strand displacement, fluorescence kinetic; Potency, µM (series often up to 114 µM), inactives show at the top dose activity change, negative = inhibition, actives largely listed as inhibitors; 340,000 tested, 1.3% active; further: potency means the concentration at half of the fitted maximal effect; on the % scale 0 is the no-effect control and ±100 the full control effect
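Curves were derived by four-parameter Hill fits of normalized qHTS data. The kinetic fluorescent primer-extension read was taken at 0 and 10 min after 50 nM substrate, following a 15 min room-temperature preincubation of 10 nM enzyme with compounds.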
PI5P4K alpha inh – PI5P4K alpha (human) kinase inhibition; P48426; PI5P4Kalpha enzyme, ADP-Glo luminescence, 60 min; hits give low values; max response, %; 330,000 tested, 1.2% active; active means max response of -50% or lower; inconclusive means between -30% and -50%; inactive means -30% or higher; further: value at the top dose of about 77 µM; on the % scale 0 is the no-effect control and ±100 the full control effect
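Reactions run in 0.038 M HEPES pH 7.4, 0.28 mM EGTA, 0.1% CHAPS and 5% DMSO, with PI5P4Kalpha, substrate, compound and 5 microM ATP final, one hour at room temperature. Readout is ADP-Glo luminescence.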
WRN helicase inh – WRN helicase (human) inhibition; Q14191; WRN helicase unwinding, fluorescent forked duplex, kinetic; Potency, µM (series often up to 114 µM), inactives show top-dose activity change, negative = inhibition, hits mostly inhibitors; 360,000 tested, 0.46% active; further: potency means the concentration at half of the fitted maximal effect; on the % scale 0 is the no-effect control and ±100 the full control effect; nearly all actives have a fitted effect of over 55% in size
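Kinetic fluorescence helicase assay: unwinding of a quenched forked DNA duplex (100 nM final) with 2 mM ATP final raises red fluorescence (525/598 nm). Compounds sat 15 min at room temperature with 20 nM WRN beforehand.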
POLI inh – inhibitors of human DNA polymerase iota; 390,000 tested, 1% active; Potency, µM (highest dose often 115 µM), inactives show at the top dose activity, negative = inhibition, actives largely listed as inhibitors; Pol iota fluorescent replication assay, 10 min; AID 588590; Q9UNA4; further: potency means the concentration at half of the fitted maximal effect
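Pol iota at 10 nM preincubated 15 min with compounds at room temperature; reaction started with fluorescent substrate, 50 nM final. Fluorescence read kinetically at 0 and 10 min; buffer-only wells as negative control.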
An asterisk follows results filed as active; ? = inconclusive; . = no result shown; [ ] = another dose, or the depositor's remark. Unless noted, the call rests on the fitted dose curve; in most records, active means well fitted curve in the direction sought with a large enough effect; inconclusive means small, poorly fitted or top-dose-only effect, or another doubt; inactive means no such curve, though single readings can be large; an effect the other way counts as inactive or inconclusive.

SMILES | Pol kappa inh | Pol eta inh | POLB inh | PI5P4K alpha inh | WRN helicase inh | POLI inh
O=C(Nc1nc(-c2ccccn2)cs1)c1cccc(S(=O)(=O)N2CCOCC2)c1 | -22% | -8% | . | -26 | 9% | 46%
CCc1ccc(NC(=O)CS(=O)CC(=O)Nc2ccc(-n3cnnn3)c(C)c2)cc1 (stereo unspecified) | -13% | -2% | 25µM* | 0 | -23% | 14%
Cc1ccc(NC(=O)C2CCCN2S(=O)(=O)c2ccc3c(c2)CCCC(=O)N3)cc1C (stereo unspecified) | 17% | -8% | 40% | . | . | -4%
CCc1cccc(NC(=O)CCc2nc3sc4c(c3c(=O)[nH]2)CCCC4)c1 | ? | 32µM* | . | ? | -10%[11.6 µM] | 18µM*
COc1ccc(C(=O)c2sc(Nc3cc(Cl)ccc3C)nc2N)cc1OC | -17% | -16% | 28µM* | . | . | ?
N=c1c(S(=O)(=O)c2ccccc2)cc2c(=O)n3ccccc3nc2n1Cc1ccco1 | -15% | ? | 18µM* | -24 | 1%[57.1 µM] | ?
CCOc1ccc(CNC(=O)Cn2nc(C)c3sc4ccccc4c3c2=O)cc1 | -12% | -12% | 89µM* | . | . | 13%
Cc1cc(/C=C2\C=Cc3ccccc32)cc(C)c1[N+](=O)[O-] | -14% | . | . | . | . | -26%
CCCCN(CCC#N)c1ccc(/C=C/c2ccnc3ccccc23)cc1 | -2% | . | . | . | . | -21%
CCS(=O)(=O)N1CCC(C(=O)NCc2ccco2)CC1 | 11% | -11% | 30% | . | -1% | 76%
Cc1ccc(S(=O)(=O)CCC(=O)Nc2cccc(C)c2)cc1 | -9% | -16% | 19% | 6 | -4% | ?
CCOc1ccc(/C=C2\SC(=O)N(c3ccc(O)cc3)C2=O)cc1OC | -1% | -1% | -19% | -1 | -4% | 1%
CCc1ccc(/C=C2/SC(=S)N(CCCC(=O)Nc3ccccc3C(=O)O)C2=O)cc1 | -28% | 79µM* | 50% | -27 | ? | -12%
CC1O[C@@H](O[C@H]2C(Oc3cc(O)c4c(=O)cc(-c5ccc(O)cc5)oc4c3)OC(CO)C(O)C2O)C(O)C(O)C1O (stereo partly specified) | -8%[60.1 µM] | . | . | . | . | .
Cc1nn(CC(=O)NCc2cccc(F)c2)c(=O)c2cccn12 | 89µM* | -15% | 0% | -2 | -4%[11.6 µM] | ?
c1ccc(-c2ccc(-c3nc(-c4ccccn4)no3)cc2)cc1 | 0% | -19% | 1% | . | -3% | 6%
COC(C[C@@H]1O[C@@H]1[C@@H](O)[C@@H](C)OCc1ccccc1)OC | -7% | -11% | 1% | -6 | -3% | -21%
C#CCOCCOCCOCCNc1nc(N2CCN(C(=O)CCCCCCCCCCNC(=O)[C@H]([C@@H](C)CC)n3cc(CCCCCN)nn3)CC2)nc(N2CCN(C(=O)CCCCCCCCCCNC(=O)[C@H](CCCCN)n3cc(CCCC(=O)O)nn3)CC2)n1 | 17% | -27% | . | ? | 0% | 7%
CC1=C(C(=O)OCC(Br)(Br)Br)C(c2cccc([N+](=O)[O-])c2)NC(=O)N1CCCC(=O)O (stereo unspecified) | 2% | -2% | . | -64* | 1% | 21%
CC(C)(C)n1ncc2c(=O)n(Cc3ccc(F)cc3Cl)cnc21 | 9% | . | . | . | . | 4%
O=C(c1ccc2c(c1)N(Cc1c(F)cccc1Cl)C(=O)c1ccccc1S2)N1CCCC1 | -13% | -29% | -1% | . | . | 5%
O=C(CCN1C(=O)/C(=C/c2ccccc2Cl)SC1=S)Nc1ccccc1C(=O)O | -10% | 79µM* | ? | -28 | -14% | ?
Cc1nc(S/C(=C\c2ccc(OCc3ccccc3Cl)cc2)C(=O)O)n[nH]1 | 6% | 32µM* | 1% | ? | -13%[57.1 µM] | ?
COc1ccc(C=C2SC(=S)NC2=O)cc1 | -1% | -9% | . | -86* | ? | 39%
Cc1ccc(S(=O)(=O)Nn2c(C)ccc2C)cc1 | ? | ? | -12% | -58* | -3% | ?
SMILES | Pol kappa inh | Pol eta inh | POLB inh | PI5P4K alpha inh | WRN helicase inh | POLI inh
CS(=O)(=O)N(Cc1ccc(Cl)cc1)c1ccc(C(=O)N/N=C/c2cc3ccccc3nc2Cl)cc1 | -3% | -17% | -14% | -2 | -1% | 105%
O=C(Nc1nccs1)c1cncc(Br)c1 | -5% | -3% | -18% | 7 | -2% | 147%
CCOC(=O)C1(Cc2ccccc2C)CCCN(C(=O)c2ccc(CSC)o2)C1 (stereo unspecified) | -10% | 1% | 18% | -1 | -7% | 21%
COc1cc(/C=N/Nc2ccc(Cl)c(C(=O)O)c2)ccc1OC(=O)c1cccs1 | -12% | 79µM* | ? | 6 | 0%[11.6 µM] | 80%
CCN1C(=O)/C(=C/c2cn(-c3ccccc3)nc2-c2cccnc2)SC1=S | 3% | -19% | . | 1 | 8% | -2%
CCCSc1cc(NCCOC(C)=O)c([N+](=O)[O-])c2nonc12 | -4% | -5% | 7% | 3 | 16% | 30%
Cc1ccc(NC(=O)CN2C(=O)S/C(=C\c3ccc(-c4cccc(C(=O)O)c4C)o3)C2=O)cc1 | . | . | 100µM* | . | . | .
CC(C)CCN1C(=O)c2ccc(C(=O)Nc3ccccc3C(=O)O)cc2C1=O | -8% | -15% | ? | -60* | -3% | ?
CCOC(=O)C1CCCN(C(=O)CSc2ccc(Br)cc2)C1 (stereo unspecified) | -10% | -7% | -1% | -54* | ? | 19%
Cc1cc(C)cc(NC(=O)CSc2ncc(S(=O)(=O)c3ccccc3)c(=O)[nH]2)c1 | . | . | 6% | . | . | .
O=C(N/N=C/c1cccc([N+](=O)[O-])c1)C1COc2ccccc2O1 (stereo unspecified) | -3% | -12% | 19% | 12 | -4%[57.1 µM] | 22%
O=C(CSc1nnc(CNC(=O)c2ccccc2)o1)NCc1ccco1 | -11% | 8% | 0% | -7 | -6% | -22%
COc1ccc(OC)c2c(C)ccnc12 | 6% | . | . | . | . | -10%
O=C(CCc1nc2ccccc2c(=O)[nH]1)OCc1ccc(Cl)cc1Cl | 3% | -14% | 2% | 0 | 3% | 24%
CC(=O)Oc1ccc(C(=O)Nc2cccc(C(=O)NC(C)(C)C)c2)cc1 | 3% | -10% | -14% | ? | -7% | 56%
c1ccc(-c2noc(CN3CCCC(OCc4ccccn4)C3)n2)cc1 (stereo unspecified) | 12% | -11% | 39% | 5 | 4% | 4%
CN1C(=O)/C(=N\OC(=O)c2cccc3ccccc23)c2ccccc21 | -6% | 1% | 46% | . | 57%[57.1 µM] | 32µM*
COc1cc(OC)c2ccc(=O)oc2c1C(CC(=O)N1CCCCC1)c1ccc2c(c1)OCO2 (stereo unspecified) | ? | . | . | . | . | 89µM*
CN1C(=O)C(C)(C)c2cc(S(=O)(=O)N3CCN(c4cccc(Cl)c4)CC3)ccc21 | -36% | 0% | 14µM* | -28 | -21% | ?
CCC1Cc2c(nc(N)c3c(N)nc(N4CCCCC4)c(C#N)c23)O1 (stereo unspecified) | -8% | -28% | 6% | 6 | -33% | 151%
O=S(=O)(c1ccc2oc(=S)[nH]c2c1)N1CCOCC1 | -3% | 0% | . | -69* | ? | 12%
Cc1nn(Cc2ccc(C(=O)Nc3ccc(C(=O)OC(C)C)cc3)o2)c(C)c1Cl | -21% | -13% | 45µM* | . | -30% | ?
Cc1ccc(-c2nc(NC(=O)CSc3cc(C)c4ccccc4n3)ns2)cc1 | -22% | ? | 8.9µM* | 0 | -15% | -10%
Nc1c(O)ccc2c1C(=O)c1ccccc1C2=O | 79µM* | ? | 50µM* | -57* | -33% | ?
